Our source for the Potency values is PubChem BioAssay (Tox21).

Assay [1] can be described thus: Nuclear factor erythroid 2-related factor 2/antioxidant responsive element (Nrf2/ARE) small molecule agonists: qHTS cell viability counter screen in human keratinocytes (AID 1919968; active means well fitted curve in the direction sought with a large enough effect in the repeat runs; an effect the other way counts as inactive or inconclusive; further: nearly all actives have a fitted effect of over 55% in size). In short, it runs like this:
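Stably transfected HaCaT (KeratinoSens), 1,500/well. Test agents in DMSO were applied for 23 h, 37 C/5% CO2. CellTiter-Fluor was incubated 1 h before the fluorescence read.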
Background: In qHTS, concentration-response curves come from the screen itself.

A short description of assay [2]: Nuclear factor erythroid 2-related factor 2/antioxidant responsive element (Nrf2/ARE) small molecule agonists: luciferase reporter gene qHTS assay in human keratinocytes (AID 1919969). Further: nearly all actives have a fitted effect of over 35% in size. On the technique in general: Reporter assays use an easily measured gene product as a stand-in for the process of interest.
The target of assay [3] is Gonadotropin-releasing hormone receptor (Homo sapiens) (UniProt P30968). Put plainly: Human gonadotropin-releasing hormone receptor (GnRHR) small molecule agonists, calcium flux assay in GnRHR-HEK293 cells (AID 1920063). Further: nearly all actives have a fitted effect of over 35% in size. In short, it runs like this:
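Stable human GnRHR HEK293 line. 18 h plating, then calcium dye for 1 h at 37 C. Agonist-mode compound addition from DMSO stocks; fluorescence monitored 3 min.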
(A change in cytosolic calcium serves as a functional read-out for many receptors and channels.)

Assay [4] has as its target KiSS-1 receptor (Homo sapiens) (UniProt Q969F8). Put plainly: Human kisspeptin (KISS1R) small molecule agonists, calcium flux assay in KISS1R-HEK293 cells (AID 1920064; active means well fitted curve in the direction sought with a large enough effect in the repeat runs; an effect the other way counts as inactive or inconclusive). In short, it runs like this: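 After overnight (18 h) culture at 37 C/5% CO2, human KISS1R-HEK293 cells received calcium dye for 1 h, then test compound; emission at 540 nm (excitation 480 nm) was tracked for 3 min.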

The nature of assay [5]: G protein-coupled receptor (GPCR) small molecule agonists, calcium flux assay: HEK293 wild type cell line counter screen (AID 1920065). In short, it runs like this: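 Following 18 h incubation at 37 C/5% CO2, plates got calcium dye for 1 h; compounds, ATP or DMSO were then pinned in and fluorescence followed kinetically (480/540 nm).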
Assay [6] can be described thus: p53 small molecule agonists, cell-based qHTS assay with human liver microsomes: qHTS cell viability counter screen (AID 1963579). Further: nearly all actives have a fitted effect of over 45% in size. In short, it runs like this:
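Metabolically activated exposure: compounds, human liver microsomes and NADPH (0.5 mg/mL final apiece) were added to p53RE-bla cells seeded 5 h earlier, left 16 h at 37 C, and then assessed for viability by CellTiter-Glo luminescence.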

A short description of assay [7]: p53 small molecule agonists, cell-based qHTS assay with rat liver microsomes: qHTS cell viability counter screen (AID 1963580). Further: nearly all actives have a fitted effect of over 45% in size. In short, it runs like this: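 Cytotoxicity counter screen: intracellular ATP measured by CellTiter-Glo luminescence in the same wells as the beta-lactamase reporter read, on HCT-116 p53RE-bla cells exposed 16 h at 37 C to compounds with rat liver microsomes and NADPH, each 0.5 mg/mL final.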

Assay [8] is described as follows: p53 small molecule agonists, cell-based qHTS assay: qHTS cell viability counter screen (AID 1963581). Further: nearly all actives have a fitted effect of over 45% in size. In short, it runs like this:
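qHTS counter screen: 16 h compound exposure at 37 C of p53RE-bla HCT-116 cells (4,000 per well, seeded 5 h prior), cell viability by ATP luminescence.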

Assay [9] has as its target 5-hydroxytryptamine receptor 2A (Homo sapiens) (UniProt P28223). Put plainly: 5-hydroxytryptamine receptor 2A (HTR2A) small molecule agonists, cell-based qHTS assay (AID 1963587). Further: nearly all actives have a fitted effect of over 30% in size. In short, it runs like this:
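CHO cells stably expressing human HTR2A, plated 18 h, loaded with calcium dye 1 h at 37 C. Agonist mode: compounds added and intracellular calcium fluorescence recorded kinetically for 2 min at 1 sec intervals.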

The target in assay [10] is Muscarinic acetylcholine receptor M1 (Homo sapiens) (UniProt P11229). The assay is described as follows: Cholinergic receptor muscarinic 1 (CHRM1) small molecule antagonists, cell-based qHTS assay (AID 1963588). Further: nearly all actives have a fitted effect of over 40% in size. Further: potency means the concentration at half of the fitted maximal effect. In short, it runs like this:
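Compounds were tested at 15 concentrations in three independent runs. Dye-loaded CHRM1-CHO cells were exposed 5 min at room temperature before stimulation by acetylcholine added at 50nM. Intracellular calcium was read kinetically on FDSS for 3 min.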

Assay [11] shares this target. Put plainly: Cholinergic receptor muscarinic 1 (CHRM1) small molecule agonists, cell-based qHTS assay (AID 1963589). Further: nearly all actives have a fitted effect of over 35% in size. In short, it runs like this: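 Kinetic fluorescence (1 s intervals) of calcium-sensitive dye in human M1 CHO cells after compound addition; cells pre-incubated 18 h at 37 C/5% CO2 and dye-loaded 1 h.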
A short description of assay [12]: cAMP Responsive Elements (CRE) small molecule agonists, cell-based qHTS assay (AID 1963590). In short, it runs like this: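 Test agents in DMSO were incubated 3 h at 37 C/5% CO2 with CRE-bla HEK 293T cells seeded 18 h earlier; LiveBLAzer B/G FRET substrate was added and read after 2 h at room temperature.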
A short description of assay [13]: cAMP Responsive Elements (CRE) small molecule antagonists, cell-based qHTS assay (AID 1963591; active means well fitted inhibition curve with a large enough effect in the signal ratio in the repeat runs, not every such curve was filed as active; the % refers to the signal ratio). In short, it runs like this: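 Reporter line CRE-bla HEK 293T in dialyzed-FBS DMEM; cells preincubated 18 h, treated 3 h with compound plus NKH477 (0.25 uM final); LiveBLAzer FRET, 2 h RT.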
For assay [14], the target named is Beta-2 adrenergic receptor (Homo sapiens) (UniProt P07550). The assay is described as follows: Adrenergic beta2 receptor (ADRB2) small molecule antagonists, cell-based qHTS assay (AID 1963592). Further: series mostly up to about 92 µM; nearly all actives have a fitted effect of over 50% in size. In short, it runs like this: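 Assay format: CHO-ADRB2 cells, 18-20hr seeding at 37C/5% CO2, then compound plus 1nM isoproterenol agonist mix for 0.5hr RT. Homogeneous time-resolved fluorescence cAMP detection after 1hr, expressed as 665/615 nm ratio.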

For assay [15] the target is unchanged. Put plainly: Adrenergic beta2 receptor (ADRB2) small molecule agonists, cell-based qHTS assay (AID 1963593).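 Further: CHO cells stably overexpressing human ADRB2.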 In short, it runs like this: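 CHO cells stably over-expressing ADRB2 were plated overnight at 37C, then dosed with compounds plus a stimulation mix containing 100uM IBMX and 25uM Ro-20-1724 for 0.5hr at room temperature. cAMP was measured by HTRF competition, 1hr.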

Assay [16] addresses D(2) dopamine receptor (Homo sapiens) (UniProt P14416). The assay is described as follows: Dopamine D2 receptor (DRD2) small molecule agonists, cell-based qHTS assay (AID 1963594). Further: nearly all actives have a fitted effect of over 35% in size. In short, it runs like this: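 HEK293 cells stably expressing human DRD2, pre-treated with PDE inhibitor Ro20-1724 (0.1 mM final) and compound 10 min at room temperature, then stimulated with NKH477 (200nM […]) for 30 min. cAMP read by HTRF (665/620 nm).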

The target is the same in assay [17]. The assay is described as follows: Dopamine D2 receptor (DRD2) small molecule antagonists, cell-based qHTS assay (AID 1963595; active means well fitted inhibition curve with a large enough effect in the signal ratio in the repeat runs, with a control signal flat; the % refers to the signal ratio). In short, it runs like this: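 Cells were plated and grown for 24 h at 37 °C. Ro20-1724 (0.1 mM final) went in first, then compound for 10 min. NKH477 (200 nM) with quinpirole (12 nM) followed for 30 min at RT, then HTRF detection reagents for 1 h.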

Results filed as inconclusive are left out. The source made the active and inactive calls. Unless noted, the call rests on the fitted dose curve.

Sequence of Gonadotropin-releasing hormone receptor (Homo sapiens) (P30968 whole entry, looked up): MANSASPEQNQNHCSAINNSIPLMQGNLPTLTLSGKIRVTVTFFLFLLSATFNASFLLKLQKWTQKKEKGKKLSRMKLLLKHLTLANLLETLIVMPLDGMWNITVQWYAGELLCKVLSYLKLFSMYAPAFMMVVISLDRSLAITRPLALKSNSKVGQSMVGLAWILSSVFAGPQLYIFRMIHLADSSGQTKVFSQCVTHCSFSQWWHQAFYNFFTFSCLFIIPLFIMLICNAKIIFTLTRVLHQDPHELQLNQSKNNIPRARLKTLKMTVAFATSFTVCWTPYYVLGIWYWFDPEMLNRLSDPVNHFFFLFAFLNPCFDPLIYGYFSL
Sequence of 5-hydroxytryptamine receptor 2A (Homo sapiens) (P28223 whole entry, looked up): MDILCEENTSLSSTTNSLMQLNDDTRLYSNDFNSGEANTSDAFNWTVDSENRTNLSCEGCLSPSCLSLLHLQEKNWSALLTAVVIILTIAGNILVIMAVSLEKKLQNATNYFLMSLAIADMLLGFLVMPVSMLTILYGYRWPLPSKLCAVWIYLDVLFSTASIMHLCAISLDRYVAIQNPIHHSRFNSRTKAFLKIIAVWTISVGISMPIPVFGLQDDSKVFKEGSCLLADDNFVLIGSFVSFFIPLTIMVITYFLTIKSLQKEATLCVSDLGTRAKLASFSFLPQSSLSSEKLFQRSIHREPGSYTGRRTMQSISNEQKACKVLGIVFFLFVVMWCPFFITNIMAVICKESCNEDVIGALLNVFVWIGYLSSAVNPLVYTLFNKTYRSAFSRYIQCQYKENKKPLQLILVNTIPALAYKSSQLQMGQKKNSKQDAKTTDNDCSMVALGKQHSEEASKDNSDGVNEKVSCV
Sequence of Beta-2 adrenergic receptor (Homo sapiens) (P07550 whole entry, looked up): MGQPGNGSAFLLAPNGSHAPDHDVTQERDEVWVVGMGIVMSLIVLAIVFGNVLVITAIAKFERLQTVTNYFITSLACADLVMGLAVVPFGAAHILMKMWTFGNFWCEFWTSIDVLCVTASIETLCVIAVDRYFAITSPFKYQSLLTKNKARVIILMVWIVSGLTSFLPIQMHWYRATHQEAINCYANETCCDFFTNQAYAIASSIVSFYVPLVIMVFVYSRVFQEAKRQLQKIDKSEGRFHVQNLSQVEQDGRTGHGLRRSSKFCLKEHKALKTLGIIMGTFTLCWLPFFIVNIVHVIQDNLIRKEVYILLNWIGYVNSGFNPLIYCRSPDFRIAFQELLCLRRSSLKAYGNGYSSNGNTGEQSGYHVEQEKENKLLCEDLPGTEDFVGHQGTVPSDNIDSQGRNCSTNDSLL
Sequence of Muscarinic acetylcholine receptor M1 (Homo sapiens) (P11229 whole entry, looked up): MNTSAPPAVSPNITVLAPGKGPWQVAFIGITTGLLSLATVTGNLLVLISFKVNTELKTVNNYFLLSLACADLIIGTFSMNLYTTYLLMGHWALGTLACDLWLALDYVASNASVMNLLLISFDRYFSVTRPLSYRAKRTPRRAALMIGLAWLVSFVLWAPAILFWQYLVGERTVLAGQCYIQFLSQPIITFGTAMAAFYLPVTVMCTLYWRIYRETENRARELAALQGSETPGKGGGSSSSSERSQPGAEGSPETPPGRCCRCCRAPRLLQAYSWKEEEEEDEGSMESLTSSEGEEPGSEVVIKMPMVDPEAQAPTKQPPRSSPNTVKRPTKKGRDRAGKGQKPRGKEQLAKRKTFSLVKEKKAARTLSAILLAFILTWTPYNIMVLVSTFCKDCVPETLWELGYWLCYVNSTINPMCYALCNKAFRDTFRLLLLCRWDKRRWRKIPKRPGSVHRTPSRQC
Sequence of D(2) dopamine receptor (Homo sapiens) (P14416 whole entry, looked up): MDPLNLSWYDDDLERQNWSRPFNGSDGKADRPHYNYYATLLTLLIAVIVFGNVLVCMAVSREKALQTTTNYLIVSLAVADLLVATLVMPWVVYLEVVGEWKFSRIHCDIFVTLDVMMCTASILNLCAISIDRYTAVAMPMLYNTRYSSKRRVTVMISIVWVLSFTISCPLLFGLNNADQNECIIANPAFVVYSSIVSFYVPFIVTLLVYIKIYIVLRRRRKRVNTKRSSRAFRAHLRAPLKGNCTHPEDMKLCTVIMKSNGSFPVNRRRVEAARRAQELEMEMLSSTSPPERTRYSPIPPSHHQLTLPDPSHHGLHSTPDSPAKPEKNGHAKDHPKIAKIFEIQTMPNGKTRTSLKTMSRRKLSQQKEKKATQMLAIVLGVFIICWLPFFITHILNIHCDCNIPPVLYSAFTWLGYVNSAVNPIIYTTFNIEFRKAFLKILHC
Sequence of KiSS-1 receptor (Homo sapiens) (Q969F8 whole entry, looked up): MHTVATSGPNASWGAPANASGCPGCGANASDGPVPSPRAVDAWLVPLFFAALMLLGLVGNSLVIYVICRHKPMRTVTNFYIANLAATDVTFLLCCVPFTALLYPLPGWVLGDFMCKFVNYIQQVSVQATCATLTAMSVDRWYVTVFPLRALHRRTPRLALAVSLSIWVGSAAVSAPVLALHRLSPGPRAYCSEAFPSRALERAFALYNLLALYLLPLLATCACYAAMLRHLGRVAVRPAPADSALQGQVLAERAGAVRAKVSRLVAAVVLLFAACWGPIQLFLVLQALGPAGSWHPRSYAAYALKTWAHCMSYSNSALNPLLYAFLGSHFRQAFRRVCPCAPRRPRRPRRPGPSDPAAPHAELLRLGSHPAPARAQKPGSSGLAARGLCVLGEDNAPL

Take `OCCc1ccncc1`: the Potency entry in assay [1], in assay [2], in [3], in assay [4], in assay [5] and in assay [6] was “inactive” throughout. Besides, the Potency result in [7], in assay [8], in [9], in assay [10], in assay [11] and in assay [12] was “inactive” in each case. Further, the Potency result in assay [13], in [14], in [15], in assay [16] and in [17] was “inactive” each time.
With `Cn1c(NCCN(CCO)CCCc2ccc([N+](=O)[O-])cc2)cc(=O)n(C)c1=O`, the Potency result in [1], in assay [2], in [3], in assay [4], in assay [5] and in assay [6] was “inactive” throughout. Besides, the Potency result in assay [7], in assay [8], in assay [10], in assay [11], in assay [12] and in [14] was “inactive” throughout. Further, the Potency entry in assay [15], in [16] and in [17] was “inactive” in each case.
For `C=CCOC(=O)COCCC(C)C`, the Potency entry in assay [1], in assay [2], in assay [3], in assay [4], in assay [5] and in assay [6] was “inactive” throughout. Moreover, the Potency entry in assay [7], in assay [8], in [9], in [11], in assay [12] and in [13] was “inactive” each time. Further, the Potency entry in [14], in assay [16] and in assay [17] was “inactive” each time.
With `CCC(C)OC(C)CC` (stereo not drawn), the Potency result in assay [1], in [2], in assay [3], in assay [4], in assay [5] and in assay [6] was “inactive” each time. Moreover, the Potency entry in assay [7], in [8], in assay [9], in assay [10], in [11] and in assay [12] was “inactive” throughout. Moreover, the Potency entry in assay [14] and in [15] was “inactive” throughout.
Turning to `CCOCCn1c(N2CCCN(C)CC2)nc2ccccc21`, the Potency result in assay [1], in assay [2], in assay [3], in assay [4], in assay [5] and in [6] was “inactive” each time. Further, the Potency result in assay [7], in assay [8], in assay [9], in assay [11], in assay [12] and in assay [14] was “inactive” throughout. For the same molecule, the Potency entry in [17] is “inactive”.
Regarding `CCC1Nc2cc(Cl)c(S(N)(=O)=O)cc2S(=O)(=O)N1` (stereo not drawn), the Potency entry in assay [1], in [2], in [3], in [4], in assay [5] and in [6] was “inactive” each time. Also, the Potency entry in assay [7], in assay [8], in assay [9], in assay [10], in [11] and in assay [12] was “inactive” throughout. In addition, the Potency result in assay [13], in [15], in [16] and in assay [17] was “inactive” in each case.
`CC(CC(=O)Cl)CC(C)(C)C` (stereo not drawn): the Potency result in assay [1], in assay [2], in assay [3], in assay [4], in [5] and in assay [6] was “inactive” each time. The Potency result in assay [7], in [8], in assay [9], in assay [10], in [11] and in [12] was “inactive” each time. The Potency entry in assay [14], in [15], in assay [16] and in [17] was “inactive” each time.
Take `CCCCOC(=O)CCCCC(=O)OCCCC`: the Potency result in assay [1], in [2], in assay [3], in [4], in assay [5] and in [6] was “inactive” throughout. The Potency result in assay [7], in assay [8], in [10], in assay [11], in [12] and in assay [13] was “inactive” in each case. Further, the Potency entry in assay [14], in assay [15] and in [16] was “inactive” each time.
As for `CCCOc1ccc(S(=O)(=O)N2CCN(CC)CC2)cc1-c1nc2c(CC)n(Cc3ccccn3)nc2c(=O)[nH]1`, the Potency result in [1], in assay [2], in assay [3], in assay [4], in assay [5] and in [6] was “inactive” each time. For the same molecule, the Potency result in assay [7], in assay [8], in assay [9], in [11] and in assay [17] was “inactive” each time. In addition, in assay [10], the Potency was 18.8 µM (active).
